Reference: PubChem BioAssay AID1159580 (chemical genetic matrix, 2015)
Several values for one entry are separate records, joined by “and”; a condition that tells them apart may be missing. Equal values may be shown once. The whole screen tested about 5,500 compounds, of which about 2,000 (36%) were called active. Not shown: some 18% with an inconclusive outcome. Cut-off read from the data, not from the text of the source: active = normalized growth mostly below about 0.91 (no sharp cut-off); inconclusive = no clear call, values can overlap the other calls; inactive = mostly above about 0.92. Some of the results follow.

Assay: chemical genetic growth profiling, strain panel (AID 1159580);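 note: tested at 20 µM; growth read once vehicle control cultures reached saturation at 30 °C; 1 = growth at the plate median or of vehicle wells; lower values mean less growth of the strain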
Settings: S. cerevisiae deletion strains, growth OD

Measured: normalized growth

CCCCC[C@H](CC(=O)NO)C(=O)N[C@H](C(=O)N1CCC[C@H]1CO)C(C)C
inactive: locus YAL013W, strain DEP1, active compounds read low 0.979 | locus YAL021C, strain ccr4, active compounds read low 1.02 | locus YAL026C, strain drs2, active compounds read low 1.01 | locus YAL030W, strain snc1, active compounds read low 1 | locus YBL061C, strain skt5, active compounds read low 1.01 | locus YBR009C, strain hhf1, active compounds read low 1.02 | locus YBR021W, strain FUR4, active compounds read low 1.04 | locus YBR023C, strain chs3, active compounds read low 1.01 | locus YBR171W, strain sec66, active compounds read low 1.02 | locus YBR229C, strain ROT2, active compounds read low 1 | locus YBR231C, strain swc5, active compounds read low 1.02 | locus YBR279W, strain paf1, active compounds read low 1.02 | locus YCL011C, strain gbp2, active compounds read low 1.01 | locus YCL016C, strain dcc1, active compounds read low 1.01 | locus YCL029C, strain bik1, active compounds read low 1.02 | locus YCL061C, strain MRC1, active compounds read low 1.01 | locus YCL069W, strain vba3, active compounds read low 1.01 | locus YCR088W, strain abp1, active compounds read low 1.01 | locus YDL005C, strain med2, active compounds read low 1.02 | locus YDL035C, strain GPR1, active compounds read low 0.989 | locus YDL040C, strain nat1, active compounds read low 1.02 | locus YDL074C, strain BRE1, active compounds read low 1.02 | locus YDL101C, strain DUN1, active compounds read low 1.02 | locus YDL185W, strain tfp1, active compounds read low 1.01 | locus YDL192W, strain arf1, active compounds read low 1.02 | locus YDR001C, strain nth1, active compounds read low 1.01 | locus YDR069C, strain doa4, active compounds read low 1.03 | locus YDR101C, strain arx1, active compounds read low 1.03 | locus YDR137W, strain rgp1, active compounds read low 0.972 | locus YDR150W, strain NUM1, active compounds read low 1.02 | locus YDR159W, strain sac3, active compounds read low 1.03 | locus YDR162C, strain NBP2, active compounds read low 0.988 | locus YDR195W, strain ref2 1 | locus YDR297W, strain sur2, active compounds read low 1.02 | locus YDR318W, strain mcm21, active compounds read low 1.01 | locus YDR334W, strain swr1, active compounds read low 1.01 | locus YDR335W, strain msn5, active compounds read low 1.02 | locus YDR388W, active compounds read low 1.02 | locus YDR392W, strain spt3, active compounds read low 1.04 | locus YDR502C, strain sam2, active compounds read low 1 | locus YEL003W, strain gim4, active compounds read low 1.02 | locus YEL037C, strain rad23, active compounds read low 1 | locus YEL061C, strain CIN8 (second series), active compounds read low 1.01 | locus YEL061C, strain CIN8, active compounds read low 1.01 | locus YER015W, strain faa2, active compounds read low 1.02 | locus YER016W, strain bim1, active compounds read low 1.01 | locus YER110C, active compounds read low 1.03 | locus YER111C, strain swi4, active compounds read low 1.02 | locus YER155C, strain BEM2 (second series), active compounds read low 1.02 | locus YER155C, strain BEM2, active compounds read low 1.01 | locus YER167W, strain BCK2, active compounds read low 0.999 | locus YFR010W, strain ubp6, active compounds read low 1.01 | locus YGL078C, strain dbp3, active compounds read low 1.02 | locus YGL086W, strain mad1, active compounds read low 1.01 | locus YGL167C, strain pmr1, active compounds read low 1.01 | locus YGL173C, strain kem1, active compounds read low 1.03 | locus YGL227W, strain vid30, active compounds read low 1.02 | locus YGL240W, strain doc1, active compounds read low 1.03 | locus YGL248W, strain PDE1, active compounds read low 1.02 | locus YGL253W, strain hxk2, active compounds read low 1.01 | locus YGR078C, strain PAC10, active compounds read low 1.01 | locus YGR135W, strain pre9, active compounds read low 1.01 | locus YGR252W, strain gcn5, active compounds read low 1.02 | locus YHR013C, strain ard1, active compounds read low 1.03 | locus YHR027C, strain rpn1, active compounds read low 1.02 | locus YHR030C, strain SLT2, active compounds read low 1.01 and 0.992 | locus YHR079C, strain IRE1 (second series), active compounds read low 1.03 | locus YHR079C, strain IRE1, active compounds read low 0.973 | locus YHR094C, strain hxt1, active compounds read low 1.01 | locus YHR129C, strain ARP1, active compounds read low 1.02 | locus YHR142W, strain chs7, active compounds read low 1.01 | locus YHR200W, strain rpn10, active compounds read low 1.01 | locus YIL066C, strain RNR3, active compounds read low 0.999 | locus YIL073C, strain SPO22, active compounds read low 1.06 | locus YIL125W, strain kgd1, active compounds read low 1.02 | locus YIR030C, strain dcg1, active compounds read low 1.02 | locus YJL092W, strain hpr5, active compounds read low 1.01 | locus YJL095W, strain BCK1 (second series), active compounds read low 1.02 | locus YJL095W, strain BCK1, active compounds read low 1.02 and 0.977 | locus YJL115W, strain asf1, active compounds read low 1 | locus YJL129C, strain trk1, active compounds read low 1.03 | locus YJL134W, strain LCB3, active compounds read low 1.01 | locus YJL154C, strain vps35, active compounds read low 1 | locus YJL164C, strain tpk1, active compounds read low 1.03 | locus YJL166W, strain qcr8, active compounds read low 1.02 | locus YJL168C, strain set2, active compounds read low 1.01 | locus YJL187C, strain SWE1 (second series), active compounds read low 1.04 | locus YJL187C, strain SWE1, active compounds read low 1.02
